Test results reported in a collection of fitness landscapes (doi:10.1016/j.celrep.2020.107928).
In all, about 81,000 sequences were measured (“one-hybrid fitness for binding parS DNA”: median about -0.17, highest 2% from about 0.51 on). For the sample, the highest values were picked, then their nearest neighbours and some sequences at random.

B1: Caulobacter ParB omega fusion; a variant is named by its letters at X, in order, B8GW30 (parent)
chain: MESVVVGEPGMSEGRRGLGRGLSALLGEVDAAPAQAPGEQLGGSREAPIEILQRNPDQPRRTFREEDLEDLSNSIREKGVLQPILVRPSPDTAGEYQIVAGERAWRAAQRAGLKTVPIMVRELDDLAVLEIGIIENVQRADLNVLEEALSYKVLMEKFERTQENIAQTIGKSXSHVANXMRLLXLPDEVQSYLVSGELTAXHARAIAAAADPVALAKQIIEGGLSVRETEALARKAPNLSAGKSKGGRPPRVKDTDTQALESDLSSVLGLDVSIDHRGSTGTLTITYATLEQLDDLCNRLTRGI

Variants of: B1
Test: one-hybrid fitness for binding parS DNA (scaled: cognate 1, non-cognate 0); higher = stronger binding
Settings: with parS DNA site
Outline: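 The reporter was HIS3, with the binding site 19 bp from the promoter, in E. coli USO used for bacterial one-hybrid selection of Caulobacter ParB libraries with four specificity codons randomised. Growth was on M9 lacking histidine, with 0.1 mM IPTG and 5 mM 3-AT, for 48 hours at 37°C. Illumina sequencing covered plasmids before and after selection; three replicate libraries were pooled and variants with under 10 reads dropped. A fitness score is the log change in variant-to-wild-type read ratio, rescaled to the cognate and non-cognate references.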

Point of comparison: RHAH, “one-hybrid fitness for binding parS DNA” value 0.202. Against it:
- RNYS — higher, 0.85
- RNQS — higher, 0.921
- RNQH — lower, ≤ 0.2
- RNGD — lower, ≤ 0.2
- RNGP — lower, ≤ 0.2
- RNSP — lower, ≤ 0.2
- RNYH — lower, ≤ 0.2
- RNSS — higher, 0.967
- RNGS — higher, 0.873
- GNAI — lower, ≤ 0.2
- MPRT — lower, ≤ 0.2
- LHGD — lower, ≤ 0.2
- GSGG — lower, ≤ 0.2
- TQRY — lower, ≤ 0.2
- LATY — lower, ≤ 0.2
- GQKN — lower, ≤ 0.2
- HRKI — lower, ≤ 0.2
- RNCD — lower, ≤ 0.2
- RNID — lower, ≤ 0.2
- RNIS — higher, 0.65
- RNRN — higher, 0.371
- RNCS — higher, 0.83
- RNCN — higher, 0.304
- RNIN — lower, ≤ 0.2
- RNRS — higher, 0.961
- RNRP — lower, ≤ 0.2
- ELGN — lower, ≤ 0.2
- PYSK — lower, ≤ 0.2
- NITG — lower, ≤ 0.2
- KRPK — lower, ≤ 0.2
- EVIR — lower, ≤ 0.2
- FSHN — lower, ≤ 0.2
- RCFI — lower, ≤ 0.2
- IRLE — lower, ≤ 0.2
- PFDT — lower, ≤ 0.2
- RPFA — lower, ≤ 0.2
- RWFA — higher, 0.298
- RNFA — higher, 0.301
- RSFA — higher, 0.558
- RCFA — higher, 0.589
- RDFA — lower, ≤ 0.2
- IFQR — lower, ≤ 0.2
- PTLA — lower, ≤ 0.2
- RHFY — higher, 0.377
- RHAD — lower, ≤ 0.2
- RHFG — higher, 0.876
- RHFF — lower, ≤ 0.2
- RHAG — higher, 0.969
- DYKT — lower, ≤ 0.2
- SRQA — lower, ≤ 0.2
- DEKR — lower, ≤ 0.2
- SVMF — lower, ≤ 0.2
- RPFT — lower, ≤ 0.2
- RSFT — higher, 0.751
- REFT — lower, ≤ 0.2
- RSFN — higher, 0.383
- RSFH — lower, ≤ 0.2
- RCFT — higher, 0.955
- WLLH — lower, ≤ 0.2
- REVI — lower, ≤ 0.2
- SAPY — lower, ≤ 0.2
- RRWG — higher, 0.906
- RTWG — higher, 1.03
- RRWF — lower, ≤ 0.2
- RTWF — higher, 0.275
- RMWY — higher, 0.497
- RLWQ — lower, ≤ 0.2
- RLWG — higher, 0.995
- RRWK — lower, ≤ 0.2
- RMWG — higher, 0.991
- RTWQ — lower, ≤ 0.2
- RLWR — lower, ≤ 0.2
- RMWR — lower, ≤ 0.2
- CQNS — lower, ≤ 0.2
- QVGP — lower, ≤ 0.2
